Screening data (PubChem BioAssay)
Only some compounds are listed: those with a hit (about 5.1% of all), similar ones and a draw of the others.
MPTP block: inhibitors of mitochondrial permeability transition pore; AID 602449; inhibition, % at 10 µM; 360,000 compounds, 1.4% hits; isolated mouse mitochondria, Ca2+ swelling absorbance, 30 min;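 active means inhibition of 50% or more, scaled per plate between neutral and stimulator controls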;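 further: 0% = DMSO wells given calcium and 100% = 1 mM EGTA wells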
ANO1 activ: activates or potentiates the mouse TMEM16A chloride channel. HEK293 TMEM16A/YFP-H148Q/I152L, iodide quench fluorescence; stronger effect = lower value. B-score at 10 µM. 340,000 compounds, 0.3% hits. AID 623877;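 active means fluorescence-ratio B-score plate-corrected deviation score at least 3 library SD below zero, with starting fluorescence score within 5 deviations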;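 further: channel opened by trigger with iodide after compound preincubation; score built on the fluorescence ratio of max minus min over baseline; more negative score means more quench and so TMEM16A activation or potentiation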
Target sequence (Q8BHY3 whole entry, looked up): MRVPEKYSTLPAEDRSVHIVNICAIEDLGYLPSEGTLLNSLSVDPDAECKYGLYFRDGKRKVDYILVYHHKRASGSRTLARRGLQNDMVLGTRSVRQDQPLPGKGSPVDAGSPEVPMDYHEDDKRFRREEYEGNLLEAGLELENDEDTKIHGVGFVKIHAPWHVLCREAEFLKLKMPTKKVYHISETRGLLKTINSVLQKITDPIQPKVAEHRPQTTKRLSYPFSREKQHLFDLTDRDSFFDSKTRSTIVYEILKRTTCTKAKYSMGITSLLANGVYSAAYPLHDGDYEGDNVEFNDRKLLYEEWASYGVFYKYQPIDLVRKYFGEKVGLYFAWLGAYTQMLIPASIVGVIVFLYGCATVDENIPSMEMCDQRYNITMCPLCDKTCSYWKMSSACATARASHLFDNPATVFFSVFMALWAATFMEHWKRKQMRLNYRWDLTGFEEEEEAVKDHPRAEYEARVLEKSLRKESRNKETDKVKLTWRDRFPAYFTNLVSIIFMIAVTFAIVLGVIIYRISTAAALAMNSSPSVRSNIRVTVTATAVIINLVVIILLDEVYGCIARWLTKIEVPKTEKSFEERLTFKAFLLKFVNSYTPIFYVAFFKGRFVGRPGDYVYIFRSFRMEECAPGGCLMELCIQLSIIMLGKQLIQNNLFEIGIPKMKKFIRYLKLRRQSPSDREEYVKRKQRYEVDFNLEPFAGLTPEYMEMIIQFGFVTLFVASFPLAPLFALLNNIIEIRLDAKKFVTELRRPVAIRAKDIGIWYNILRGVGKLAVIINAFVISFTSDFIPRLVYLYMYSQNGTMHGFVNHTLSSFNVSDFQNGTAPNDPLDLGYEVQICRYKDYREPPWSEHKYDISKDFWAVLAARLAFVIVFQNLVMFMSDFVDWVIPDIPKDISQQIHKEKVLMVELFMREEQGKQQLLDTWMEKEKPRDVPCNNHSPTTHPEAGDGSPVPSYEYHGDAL
NR3A LBD binder: modulators (binders) of human NR3A ligand-binding domain; NR3A LBD differential scanning fluorimetry, Tm shift; 0% = protein alone, 100% = glycine-bound protein; Tm shift relative to glycine control, % at 25 µM; 340,000 compounds, 2.5% hits; AID 1259313;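 active means melting temperature shift of at least 10% of the positive control shift, at one fixed dose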
ANO1 block: blocks the mouse calcium-activated chloride channel TMEM16A. normalized B-score (activity score, 25-100; higher = stronger inhibition) at 10 µM. AID 588511. 310,000 compounds, 1.2% hits. Q8BHY3. HEK293 TMEM16A/YFP iodide influx fluorescence, ionomycin;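 active means ratio plate-corrected score three or more library SD toward inhibition, starting fluorescence score within five deviations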;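 further: score derived from kinetic fluorescence span divided by baseline fluorescence per well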
CRFBP-R2 agonist: CRF-BP/CRF-R2 complex agonism; 350,000 compounds, 0.46% hits; AID 588473; activation, % at 13.2 µM; HEK293 CRF-R2/CRF-BP, calcium dye fluorescence (FLIPR); percent of saturating CRF peptide response;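 active means activation of at least 50%, plus an integration ratio under a set limit after plate pattern correction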;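 further: plate controls were neutral control wells without compound for no effect and CRF at EC100 for full effect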
CRFR2-BP antag: antagonists of CRF-binding protein/CRF-R2 receptor complex | inhibition, % at 11.8 µM | HEK293 CRF-R2/CRF-BP, CRF-induced calcium fluorescence | 350,000 compounds, 0.59% hits;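 active means inhibition of the ligand-induced calcium signal above about 50% at the single tested concentration, limit read from the data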
* marks the source's active call; other numbers are inactive results; i = inactive; . = no result shown.

SMILES	MPTP block	ANO1 activ	NR3A LBD binder	ANO1 block	CRFBP-R2 agonist	CRFR2-BP antag
COc1cc(/C=N/NC(=O)CCN2CCN(C)CC2)cc2c1OCO2	0.7	i	11.1*	i	-1.1	-2.8
COc1ccc(Cn2nnnc2C(c2cccs2)N2CCSCC2)cc1 (stereo not drawn)	0.2	i	0.8	i	-2.9	-13.9
CC(C)C[C@@H](C(=O)O)N(Cc1cccc(CN([C@@H](CC(C)C)C(=O)O)S(C)(=O)=O)c1)S(C)(=O)=O	-0.5	i	2.1	i	-1.6	-1.5
CCCCNS(=O)(=O)c1ccc2nc(SCC(=O)Nc3cccc(F)c3)[nH]c2c1	41.0	i	16.9*	i	0.3	-54.3
COc1ccc(NC(=O)c2ccc(NC(=O)CN3CCN(c4ccccc4)CC3)cc2)cc1	-0.8	i	18.9*	.	-2.2	8.7
CC(=O)Nc1ccc(-c2csc(Nc3cccc(C)n3)n2)cc1	0.9	i	26.1*	.	-1.2	-16.1
CCNS(=O)(=O)c1ccc(NC(=O)Nc2ccccc2OC)cc1	-1.0	i	14.4*	i	-0.8	-13.2
CCc1ccc(NC(=O)Cc2ccc(NC3=NC4CS(=O)(=O)CC4S3)cc2)cc1 (stereo not drawn)	-1.1	i	10.2*	i	-2.0	9.0
COCCNC(=O)COc1ncnc2ccc(Br)cc12	4.7	i	12.5*	i	0.2	9.5
Cc1cc(C(=O)Nn2c(C)nc3ccccc3c2=O)ccc1[N+](=O)[O-]	-0.4	i	-0.6	i	0.0	13.6
CC(=O)Nc1ccc2ccccc2c1[N+](=O)[O-]	-2.0	i	2.0	.	-1.0	-6.4
CC(OC(=O)c1ccncc1)C(=O)NC1CCCC1 (stereo not drawn)	-0.9	i	1.2	i	-0.7	20.2
COc1ccc([C@H]2CC(=O)C=C(c3ccc4c(c3)OCCO4)C2)cc1	-1.4	i	-2.2	.	-4.3	19.1
Cc1noc(NS(=O)(=O)c2ccc(NC(=O)COc3ccccc3)cc2)c1C	-2.9	i	-3.6	i	-2.0	1.0
CC1(C(=O)NS(=O)(=O)C2CC2)CCN(C(=O)c2c(F)cccc2F)C1 (stereo not drawn)	-0.8	.	.	.	.	.
CNC(=O)C[C@H]1C(=O)N(CCc2ccccc2)C[C@@H]1C	0.2	.	.	.	-2.1	3.8
CCc1cc(C(=O)Nc2cc(Cl)ccc2N2CCN(C)CC2)sc1C	19.9	i	11.2*	i	3.9	-19.2
COc1ccc(NC(=O)/C=C/c2cccc(Br)c2)cn1	-1.7	i	32.6*	i	0.9	-6.8
C/C(=N\OC(=O)c1ccc(F)cc1)c1sc(-c2ccccc2)nc1C	-2.2	i	10.8*	i	2.0	-19.7
Cc1ccc(-c2cnc(C(O)c3ccc(Cl)c(Cl)c3)[nH]2)cc1 (stereo not drawn)	8.7	.	.	.	.	.
CC(=O)Nc1ccc(NC(=O)C(C)OC(=O)CN(C)S(=O)(=O)c2ccc(Cl)cc2)cc1 (stereo not drawn)	-3.2	i	14.6*	i	0.6	-1.7
O=C(CC1CCCC1)Nc1cccc(Br)c1	0.5	i	-8.7	i	-1.1	-18.6
Cc1cccc(C2=NN(c3ccc(Br)cc3)[C@@H](C(=O)N3CCOC3=O)[C@@H]2C)c1	0.6	.	11.9*	.	3.3	24.7
Cc1ccc(S(=O)(=O)N2CCC(=O)N(C(COCc3cccc(C)c3)Cc3ccccc3)CC2)cc1 (stereo not drawn)	0.0	-21.9*	1.4	i	13.5	-15.8
Cc1cc(NC(=S)N(Cc2ccc(Br)cc2)Cc2ccc(C(=O)O)cc2)ccc1Cl	2.1	i	2.0	25*	-1.7	7.9
SMILES	MPTP block	ANO1 activ	NR3A LBD binder	ANO1 block	CRFBP-R2 agonist	CRFR2-BP antag
COc1cccc(-c2cnc(C(O)c3ccc(F)cc3C)[nH]2)c1 (stereo not drawn)	0.1	.	.	.	.	.
Cc1ccccc1-n1c(SCc2c(C)noc2C)nnc1-c1cccnc1	-0.9	-5.22*	1.3	i	18.7	-8.3
CC1(C(=O)O)CCCN(C(=O)c2ccc3c(c2)C(C)(C)CCC3(C)C)C1 (stereo not drawn)	0.1	.	.	.	.	.
Oc1ccc(-c2csc(Nc3ccc4c(c3)OCO4)n2)c(O)c1	0.8	i	7.0	.	-1.1	3.6
C=C1C(=O)C=C2CN(C(=O)c3ccccc3)[C@@](Cc3ccc(F)cc3)(C(=O)OC)[C@@H]12	-0.2	i	11.5*	i	30.8	-80.7
Cc1cccc(N2CCC(N=CN(C)C)=N2)c1	2.8	i	1.9	i	-1.4	-5.5
Cc1ccc(N=Nc2ccc(O)c(/C=N\NC(=O)c3ccc(N)cc3)c2)cc1C	1.6	i	0.9	i	-0.1	8.6
O=C(CCN1C(=O)NC2(CCCC2)C1=O)Nc1ccc(-c2nc3ccccc3s2)cc1	-0.7	i	26.4*	.	3.1	-13.4
Cc1ccc2nc(-c3ccc(NC(=O)C(C)Sc4nncs4)cc3)sc2c1 (stereo not drawn)	2.9	i	14.3*	i	6.4	-37.9
COc1cccc(/C=N/NC(=O)c2cccc([N+](=O)[O-])c2)c1OS(=O)(=O)c1ccccc1	1.1	i	-5.6	i	-0.8	9.7
CC(C)[C@H](NC(=O)c1ccco1)C(=O)OCC(=O)Nc1ccc(Cl)c(S(=O)(=O)N(C)C)c1	6.4	i	0.9	i	-1.5	-2.6
Clc1ccc(CSc2nnc(-c3c[nH]c4ccccc34)o2)cc1	8.6	i	26.5*	i	3.4	2.6
CC(=O)Nc1ccc(S(=O)(=O)NC2CC(=O)N(c3ccc4c(c3)OCCO4)C2)cc1 (stereo not drawn)	-0.3	i	16.8*	i	0.2	6.8
Nc1cnnc(N/N=C\c2ccccc2)c1Cl	1.3	i	0.2	i	-0.1	5.8
O=C(Nc1ccc(C(F)(F)F)cc1Cl)c1ccc(Cn2cc(Br)cn2)o1	-0.1	i	-10.4	i	1.2	-11.6
COc1ccc(OC)c(/C=C2\S/C(=N/NC(=O)c3ccc4ccccc4c3)NC2=O)c1	10.7	i	17.1*	i	2.2	37.8
COc1ccc(NC(=O)c2cc3ccc(O)cc3o/c2=N\O)cc1	0.1	i	35.8*	i	7.9	-2.3
CC(C)Cn1c(N)c(C(=O)COC(=O)c2cc(-c3ccccc3)nc3ccccc23)c(=O)n(C)c1=O	7.2	i	3.5	i	-0.2	-8.6
CCc1ccc2c(CC(=O)Nc3cccc(S(=O)(=O)N4CCOCC4)c3)coc2c1	1.4	i	4.2	.	0.1	-4.3
COc1ccc(C2C(C(=O)c3ccccc3)N3c4ccccc4C=CC3C2[N+](=O)[O-])cc1 (stereo not drawn)	1.7	i	-2.0	.	11.6	-17.9
C=CCn1c(=O)[nH]c2nc3cc(N=CN(C)C)c(C)cc3nc2c1=O	0.8	i	0.5	i	144.0*	-76.0
CCOc1ccc(-c2ccc(SCC(=O)NCC3CCCO3)nn2)cc1 (stereo not drawn)	1.1	i	0.9	i	-2.3	-3.3
